# Test results from the supplement of paper PMC4466140.
# Experiments:
# Assay in all cases: SPOT peptide array binding signal intensity (averaged, normalized) (arbitrary units (background-subtracted, floor 0; scale differs between SH3 domains)); higher = stronger binding of the SH3 domain to the peptide
# AgAbp1 = target: AgAbp1
# Method in brief: (§1)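 Four yeast species supplied the SH3 domains, which were expressed as GST fusions in E. coli BL21(DE3) and purified on glutathione Sepharose. Incubation with cellulose membranes carrying synthetic 15-mer peptides, cysteines exchanged for serines, ran overnight at 4°C at 10 μg/ml in TBS-based blocking buffer. Binding signal is reported as normalized, background-subtracted spot intensity averaged over replicates, in arbitrary units not shared between domains.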
# AgBbc1 = target: AgBbc1
# Method in brief: as §1
# AgBem1-D1 = target: AgBem1-D1
# Method in brief: as §1
# AgBzz1-D1 = target: AgBzz1-D1
# Method in brief: as §1
# AgBzz1-D2 = target: AgBzz1-D2
# Method in brief: as §1
# AgCyk3 = target: AgCyk3
# Method in brief: as §1
# AgFus1 = target: AgFus1
# Method in brief: as §1
# AgHof1 = target: AgHof1
# Method in brief: as §1
# AgHse1 = target: AgHse1
# Method in brief: as §1
# AgLsb1 = target: AgLsb1
# Method in brief: as §1
# AgLsb4 = target: AgLsb4
# Method in brief: as §1
# AgMyo5 = target: AgMyo5
# Method in brief: as §1
# AgNbp2 = target: AgNbp2
# Method in brief: as §1
# AgRvs167 = target: AgRvs167
# Method in brief: as §1
# AgSho1 = target: AgSho1
# Method in brief: as §1
# AgSla1-D1-D2 = target: AgSla1-D1-D2
# Method in brief: as §1
# AgSla1-D3 = target: AgSla1-D3
# Method in brief: as §1
# CaAbp1-D1 = target: CaAbp1-D1
# Method in brief: as §1
# CaAbp1-D2 = target: CaAbp1-D2
# Method in brief: as §1
# CaBbc1 = target: CaBbc1
# Method in brief: as §1
# CaBem1-D1 = target: CaBem1-D1
# Method in brief: as §1
# CaBzz1-D1 = target: CaBzz1-D1
# Method in brief: as §1
# CaBzz1-D2 = target: CaBzz1-D2
# Method in brief: as §1
# CaCyk3 = target: CaCyk3
# Method in brief: as §1
# CaFus1 = target: CaFus1
# Method in brief: as §1
# CaHof1 = target: CaHof1
# Method in brief: as §1
# CaHse1 = target: CaHse1
# Method in brief: as §1
# CaLsb1 = target: CaLsb1
# Method in brief: as §1
# CaLsb4 = target: CaLsb4
# Method in brief: as §1
# CaMyo5 = target: CaMyo5
# Method in brief: as §1
# CaNbp2 = target: CaNbp2
# Method in brief: as §1
# CaRvs167 = target: CaRvs167
# Method in brief: as §1
# CaRvs167-3 = target: CaRvs167-3
# Method in brief: as §1
# CaSho1 = target: CaSho1
# Method in brief: as §1
# CaSla1-D1-D2 = target: CaSla1-D1-D2
# Method in brief: as §1
# CaSla1-D3 = target: CaSla1-D3
# Method in brief: as §1
# ScAbp1 = target: ScAbp1
# Method in brief: as §1
# ScBbc1 = target: ScBbc1
# Method in brief: as §1
# ScBem1-D1 = target: ScBem1-D1
# Method in brief: as §1
# ScBzz1-D1 = target: ScBzz1-D1
# Method in brief: as §1
# ScBzz1-D2 = target: ScBzz1-D2
# Method in brief: as §1
# ScCyk3 = target: ScCyk3
# Method in brief: as §1
# ScFus1 = target: ScFus1
# Method in brief: as §1
# ScHof1 = target: ScHof1
# Method in brief: as §1
# ScHse1 = target: ScHse1
# Method in brief: as §1
# ScLsb1 = target: ScLsb1
# Method in brief: as §1
# ScLsb2 = target: ScLsb2
# Method in brief: as §1
# ScLsb3 = target: ScLsb3
# Method in brief: as §1
# ScLsb4 = target: ScLsb4
# Method in brief: as §1
# ScMyo3 = target: ScMyo3
# Method in brief: as §1
# ScMyo5 = target: ScMyo5
# Method in brief: as §1
# ScNbp2 = target: ScNbp2
# Method in brief: as §1
# ScPex13 = target: ScPex13
# Method in brief: as §1
# ScRvs167 = target: ScRvs167
# Method in brief: as §1
# ScSho1 = target: ScSho1
# Method in brief: as §1
# ScSla1-D1-D2 = target: ScSla1-D1-D2
# Method in brief: as §1
# ScSla1-D3 = target: ScSla1-D3
# Method in brief: as §1
# SpAbp1-D1 = target: SpAbp1-D1
# Method in brief: as §1
# SpBbc1 = target: SpBbc1
# Method in brief: as §1
# SpBzz1-D1 = target: SpBzz1-D1
# Method in brief: as §1
# SpBzz1-D2 = target: SpBzz1-D2
# Method in brief: as §1
# SpCyk3 = target: SpCyk3
# Method in brief: as §1
# SpHof1 = target: SpHof1
# Method in brief: as §1
# SpHof1-2 = target: SpHof1-2
# Method in brief: as §1
# SpHof1-3 = target: SpHof1-3
# Method in brief: as §1
# SpHse1 = target: SpHse1
# Method in brief: as §1
# SpLsb1 = target: SpLsb1
# Method in brief: as §1
# SpLsb4 = target: SpLsb4
# Method in brief: as §1
# SpMyo1 = target: SpMyo1
# Method in brief: as §1
# SpNbp2 = target: SpNbp2
# Method in brief: as §1
# SpPex13 = target: SpPex13
# Method in brief: as §1
# SpRvs167 = target: SpRvs167
# Method in brief: as §1
# SpSla1-D1-D2 = target: SpSla1-D1-D2
# Method in brief: as §1
# SpSla1-D3 = target: SpSla1-D3
# Method in brief: as §1
binder,measurement,setting,value
EQEEIAPSLPSRNSI,SPOT peptide array binding signal intensity,AgAbp1,6
same,SPOT peptide array binding signal intensity,AgBbc1,≤ 0
same,SPOT peptide array binding signal intensity,AgBem1-D1,≤ 0
same,SPOT peptide array binding signal intensity,AgBzz1-D1,10.5
same,SPOT peptide array binding signal intensity,AgBzz1-D2,1
same,SPOT peptide array binding signal intensity,AgCyk3,≤ 0
same,SPOT peptide array binding signal intensity,AgFus1,≤ 0
same,SPOT peptide array binding signal intensity,AgHof1,4.25
same,SPOT peptide array binding signal intensity,AgHse1,≤ 0
same,SPOT peptide array binding signal intensity,AgLsb1,17.5
same,SPOT peptide array binding signal intensity,AgLsb4,1050
same,SPOT peptide array binding signal intensity,AgMyo5,≤ 0
same,SPOT peptide array binding signal intensity,AgNbp2,10
same,SPOT peptide array binding signal intensity,AgRvs167,3
same,SPOT peptide array binding signal intensity,AgSho1,≤ 0
same,SPOT peptide array binding signal intensity,AgSla1-D1-D2,≤ 0
same,SPOT peptide array binding signal intensity,AgSla1-D3,≤ 0
same,SPOT peptide array binding signal intensity,CaAbp1-D1,≤ 0
same,SPOT peptide array binding signal intensity,CaAbp1-D2,7.5
same,SPOT peptide array binding signal intensity,CaBbc1,5.5
same,SPOT peptide array binding signal intensity,CaBem1-D1,2
same,SPOT peptide array binding signal intensity,CaBzz1-D1,≤ 0
same,SPOT peptide array binding signal intensity,CaBzz1-D2,≤ 0
same,SPOT peptide array binding signal intensity,CaCyk3,1
same,SPOT peptide array binding signal intensity,CaFus1,22
same,SPOT peptide array binding signal intensity,CaHof1,1
same,SPOT peptide array binding signal intensity,CaHse1,4
same,SPOT peptide array binding signal intensity,CaLsb1,0.5
same,SPOT peptide array binding signal intensity,CaLsb4,5990
same,SPOT peptide array binding signal intensity,CaMyo5,≤ 0
same,SPOT peptide array binding signal intensity,CaNbp2,≤ 0
same,SPOT peptide array binding signal intensity,CaRvs167,43.8
same,SPOT peptide array binding signal intensity,CaRvs167-3,1
same,SPOT peptide array binding signal intensity,CaSho1,≤ 0
same,SPOT peptide array binding signal intensity,CaSla1-D1-D2,≤ 0
same,SPOT peptide array binding signal intensity,CaSla1-D3,≤ 0
same,SPOT peptide array binding signal intensity,ScAbp1,14.5
same,SPOT peptide array binding signal intensity,ScBbc1,≤ 0
same,SPOT peptide array binding signal intensity,ScBem1-D1,≤ 0
same,SPOT peptide array binding signal intensity,ScBzz1-D1,7
same,SPOT peptide array binding signal intensity,ScBzz1-D2,1
same,SPOT peptide array binding signal intensity,ScCyk3,1
same,SPOT peptide array binding signal intensity,ScFus1,1
same,SPOT peptide array binding signal intensity,ScHof1,1.5
same,SPOT peptide array binding signal intensity,ScHse1,7
same,SPOT peptide array binding signal intensity,ScLsb1,127
same,SPOT peptide array binding signal intensity,ScLsb2,8
same,SPOT peptide array binding signal intensity,ScLsb3,4150
same,SPOT peptide array binding signal intensity,ScLsb4,2440
same,SPOT peptide array binding signal intensity,ScMyo3,≤ 0
same,SPOT peptide array binding signal intensity,ScMyo5,≤ 0
same,SPOT peptide array binding signal intensity,ScNbp2,2.5
same,SPOT peptide array binding signal intensity,ScPex13,646
same,SPOT peptide array binding signal intensity,ScRvs167,244
same,SPOT peptide array binding signal intensity,ScSho1,≤ 0
same,SPOT peptide array binding signal intensity,ScSla1-D1-D2,1
same,SPOT peptide array binding signal intensity,ScSla1-D3,1
same,SPOT peptide array binding signal intensity,SpAbp1-D1,1
same,SPOT peptide array binding signal intensity,SpBbc1,2
same,SPOT peptide array binding signal intensity,SpBzz1-D1,≤ 0
same,SPOT peptide array binding signal intensity,SpBzz1-D2,1
same,SPOT peptide array binding signal intensity,SpCyk3,≤ 0
same,SPOT peptide array binding signal intensity,SpHof1,1
same,SPOT peptide array binding signal intensity,SpHof1-2,≤ 0
same,SPOT peptide array binding signal intensity,SpHof1-3,0.75
same,SPOT peptide array binding signal intensity,SpHse1,≤ 0
same,SPOT peptide array binding signal intensity,SpLsb1,13
same,SPOT peptide array binding signal intensity,SpLsb4,4140
same,SPOT peptide array binding signal intensity,SpMyo1,≤ 0
same,SPOT peptide array binding signal intensity,SpNbp2,5.5
same,SPOT peptide array binding signal intensity,SpPex13,≤ 0
same,SPOT peptide array binding signal intensity,SpRvs167,450
same,SPOT peptide array binding signal intensity,SpSla1-D1-D2,2
same,SPOT peptide array binding signal intensity,SpSla1-D3,1
